Assay results as given in PubChem BioAssay (NCI).
The panel holds about 83,000 compounds, 20% with a hit somewhere; the sample as a whole holds those more often.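 Negative percent growth values reflect cell death: -40 means 40% of the cells present at the start died, and -100 means all died.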 Values without a mark were called inactive. The source made the active and inactive calls. Rule for the calls: active = growth percent below 10; inactive = the rest.

What was measured:
Experiment in all cases: NCI-60 one-dose screen, 48 h (100 = growth as untreated, 0 = no growth, -100 = all killed)
Details in all cases: 10 µM unless noted
SK-MEL-2 melanoma = system: SK-MEL-2 melanoma
EKVX NSCLC = system: EKVX NSCLC
SN12C renal = system: SN12C renal
UO-31 renal = system: UO-31 renal
TK-10 renal = system: TK-10 renal
ACHN renal = system: ACHN renal
CAKI-1 renal = system: CAKI-1 renal
A498 renal = system: A498 renal
CCRF-CEM leukemia = system: CCRF-CEM leukemia
MOLT-4 leukemia = system: MOLT-4 leukemia
SR leukemia = system: SR leukemia
RPMI-8226 leukemia = system: RPMI-8226 leukemia
OVCAR-8 ovarian = system: OVCAR-8 ovarian
OVCAR-5 ovarian = system: OVCAR-5 ovarian
OVCAR-4 ovarian = system: OVCAR-4 ovarian
SK-OV-3 ovarian = system: SK-OV-3 ovarian
IGROV1 ovarian = system: IGROV1 ovarian
OVCAR-3 ovarian = system: OVCAR-3 ovarian
HS 578T breast = system: HS 578T breast
NCI/ADR-RES ovarian = system: NCI/ADR-RES ovarian

Row | SMILES | growth (SK-MEL-2 melanoma) | growth (EKVX NSCLC) | growth (SN12C renal) | growth (UO-31 renal) | growth (TK-10 renal) | growth (ACHN renal) | growth (CAKI-1 renal) | growth (A498 renal) | growth (CCRF-CEM leukemia) | growth (MOLT-4 leukemia) | growth (SR leukemia) | growth (RPMI-8226 leukemia) | growth (OVCAR-8 ovarian) | growth (OVCAR-5 ovarian) | growth (OVCAR-4 ovarian) | growth (SK-OV-3 ovarian) | growth (IGROV1 ovarian) | growth (OVCAR-3 ovarian) | growth (HS 578T breast) | growth (NCI/ADR-RES ovarian)
1 | O=C(OCC(O)C(=O)NC12CC3CC(CC(C3)C1)C2)c1cccc(Br)c1 (stereo not given) | 103% | 96.4% | 102% | 84.9% | 109% | 101% | 96.2% | 94.4% | 81.9% | 87% | 84.9% | 94.6% | 95.9% | 101% | 98.2% | 102% | 103% | 109% | 95.7% | 101%
2 | COC(=O)[C@H](C)NC(=O)[C@@H]1CCCN1C(=O)CNC(=O)[C@H](C)N | 113% | 89.6% | 105% | 91.2% | 95.5% | 108% | 88.4% | 93.2% | 115% | 102% | 114% | 116% | 105% | 114% | 89.1% | 102% | 109% | 112% | 99.8% | 106%
3 | CC1(C)CCC[C@]23C(=O)O[C@](O)(C(=O)C4=C[C@@](C)(/C=C/CCCc5ccc6ccc7cccc8ccc5c6c78)CC[C@@]42O)[C@@H]13 | -61.8% (active) | -84.9% (active) | -94.4% (active) | -97.1% (active) | -88.7% (active) | -100% (active) | -98.5% (active) | -87.9% (active) | 0.0961% (active) | 9.46% (active) | 9% (active) | -21.4% (active) | -34.2% (active) | -75.7% (active) | -92.3% (active) | -66.2% (active) | -83% (active) | -82% (active) | -7.13% (active) | -18.7% (active)
4 | C=CCNc1nc(O)c(/C=C2\C=Nc3ncccc32)s1 | -8.35% (active) | 30.5% | 24% | 3.09% (active) | 1.67% (active) | -1.22% (active) | 30.2% | -34.5% (active) | 7.13% (active) | 5.78% (active) | -9.51% (active) | 42.7% | 10.7% | 5.27% (active) | 34.7% | -7% (active) | 17% | -7.02% (active) | -15% (active) | 42.1%
5 | Oc1ccc(Cc2ccc(O)c3ncccc23)c2cccnc12 | -17.9% (active) | 8.21% (active) | 8.11% (active) | 1.7% (active) | -9.53% (active) | -4.29% (active) | 16.2% | 5.58% (active) | 17.4% | 11.8% | 9.74% (active) | 8.21% (active) | 12.6% | 21.6% | 14.2% | -17.2% (active) | 7.8% (active) | 14.1% | 36.6% | 20.2%
6 | N=C(N)c1ccc(-c2ccc(-c3ccccc3)s2)nc1 | 104% | 88.8% | 82.4% | 79.9% | 106% | 91.5% | 73.6% | 88.3% | 68.9% | 57.3% | 12.5% | 48% | 91.9% | 92.9% | 107% | 88.6% | 82.3% | 95% | 85% | 96.7%
7 | CC(C)(C)[C@H](OCc1cn([C@H]2C[C@@H](O)[C@@H](CO)O2)c(=O)[nH]c1=O)c1ccc(C#Cc2ccccc2)cc1[N+](=O)[O-] | 81.3% | 67.4% | 88.5% | 72% | 61.7% | 77.4% | 79.3% | 95% | 72.2% | 57.6% | 35.7% | 36.8% | 87% | 97.6% | 85% | 93.5% | 88% | 87.7% | 77.9% | 87.5%
8 | N=C(N)c1ccc(-c2ccc(-c3ccc(Cl)cc3Cl)s2)nc1 | 109% | 93.6% | 81% | 91.3% | 122% | 74.2% | 39.1% | 104% | 39.1% | 13.5% | 5.54% (active) | 0.186% (active) | 36.2% | 80.2% | 98.2% | 91.3% | 50.6% | 64.4% | 90.1% | 96.7%
9 | COc1cc2c(c(OC)c1OC)C(=O)CC(c1cccc(C(=O)Nc3ccc(Br)cc3)c1)O2 (stereo not given) | 60.3% | 63.5% | 51.1% | 40.3% | 75.2% | 63.9% | 62% | 40.3% | 9.34% (active) | -0.848% (active) | 22.2% | 14.6% | 47.1% | 89.4% | 45.6% | 76.2% | 67.4% | 65% | 91.4% | 36.1%
10 | Nc1nc(Nc2ccc([N+](=O)[O-])cc2O)nc(C(Cl)(Cl)Cl)n1 | 79% | 106% | 80.6% | 71.7% | 92.4% | 79.7% | 46.3% | 36.5% | 19.3% | 25.8% | 7.45% (active) | 51.1% | 81.6% | 105% | 55.2% | 95.4% | 88% | 55% | 84.3% | 48%
11 | COc1ccc(N/N=C/c2ccc3c(c2)Sc2ccccc2N3C)cc1 | 98% | 65.9% | 79.3% | 42.1% | 114% | 51.6% | 26.2% | 17.5% | 73.6% | 38.8% | 42.2% | 78.2% | 65.9% | 53.3% | 60.7% | 87.4% | 55.8% | 77.7% | 95.1% | 79.6%
12 | CCN(CC)CCOc1ccc(/C(=C(\C)Cc2ccc(OC)cc2)c2ccc(O)cc2)cc1 | -45.7% (active) | 66.5% | 54.9% | -34.2% (active) | 35.8% | 18.9% | -21.3% (active) | 92.9% | -3.51% (active) | -9% (active) | -52.4% (active) | -33.2% (active) | 29% | 69.3% | 46.7% | 64.5% | 47.3% | 46.7% | 33.5% | 53.1%
13 | CC(=O)CC(=O)c1ccccc1.[Cu+2] | 107% | 99.4% | 105% | 94.5% | 103% | 104% | 101% | 141% | -10.7% (active) | 91.7% | 51.8% | 97.8% | 110% | 107% | 106% | 82.4% | 87% | 114% | 119% | 104%
14 | CNC(=O)c1cc(Oc2ccc3nc(NC(=O)NC(C)C)sc3c2)ccn1 | 89.9% | 93.7% | 86.3% | 79.2% | 88.6% | 94% | 91.9% | 51.4% | 64.4% | 40.7% | 30.4% | 73.2% | 88.4% | 117% | 77.8% | 87% | 86.7% | 97.4% | 74.6% | 65%
15 | COc1ccccc1NC(=O)n1c(=O)cc(C)c2ccc(O)cc21 | 101% | 100% | 101% | 88.6% | 111% | 110% | 99.6% | 113% | 107% | 103% | 118% | 109% | 106% | 112% | 110% | 100% | 113% | 113% | 110% | 107%
